Results: PubChem BioAssay (NCI)
About 83,000 compounds went through this panel and 20% of them were active in at least one assay; those are over-represented in the sample as a whole.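 Compound tested at a single concentration for 48 hours in 96-well plates; a percent growth value below 10 was scored as active.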 Unmarked numbers belong to inactive results. Active and inactive are the calls of the source.

Assays:
Assay in all cases: NCI-60 one-dose screen, 48 h (100 = growth as untreated, 0 = no growth, -100 = all killed)
Conditions in all cases: 10 µM unless noted
[1] = system: NCI-H23 lung
[2] = system: NCI-H226 lung
[3] = system: NCI-H322M lung
[4] = system: HOP-62 NSCLC
[5] = system: NCI-H460 lung
[6] = system: HOP-92 NSCLC
[7] = system: NCI-H522 lung
[8] = system: A549/ATCC NSCLC
[9] = system: 786-0 renal
[10] = system: COLO 205 colon
[11] = system: DU-145 prostate
[12] = system: K-562 leukemia
[13] = system: MALME-3M melanoma
[14] = system: MDA-MB-231 breast
[15] = system: RXF 393 renal
[16] = system: SF-268 CNS
[17] = system: SF-295 CNS
[18] = system: SF-539 CNS
[19] = system: UACC-257 melanoma
[20] = system: M14 melanoma

Row | Structure (SMILES) | growth [1] | growth [2] | growth [3] | growth [4] | growth [5] | growth [6] | growth [7] | growth [8] | growth [9] | growth [10] | growth [11] | growth [12] | growth [13] | growth [14] | growth [15] | growth [16] | growth [17] | growth [18] | growth [19] | growth [20]
1 | CC[C@@H]1C(=O)N(C)c2cnc(Nc3ccc(C(=O)NC4CCN(C)CC4)cc3OC)nc2N1C1CCCC1 | 8.04% (active) | 52.6% | 24.9% | -20.1% (active) | 8.51% (active) | 7.59% (active) | -14.4% (active) | 3.29% (active) | 8.26% (active) | -54% (active) | 9.68% (active) | 0.167% (active) | -15.9% (active) | 17% | -3.01% (active) | 15.5% | 11% | -82.4% (active) | -9.29% (active) | -25.9% (active)
2 | COc1cc2ncnc(Nc3ccc(O)cc3)c2cc1OC | 104% | 95.2% | 12.4% | 86.5% | 103% | 78% | 11% | 45.8% | 83.4% | 115% | 61.3% | 73% | 102% | 88.8% | 82.3% | 86.6% | 98.8% | 73.4% | 63.7% | 79.7%
3 | Cn1c(=O)c(F)c(Nc2ccc(I)cc2F)c2c(=O)n(C[C@@H](O)CO)cnc21 | 21.5% | 52.5% | 14% | 22.5% | 62.3% | -23.8% (active) | 41.4% | 19.2% | 58.3% | 2.24% (active) | 52.1% | 28.5% | 0.26% (active) | 19% | -3.91% (active) | 59.5% | 77.5% | 52.3% | -21.4% (active) | 6.75% (active)
4 | Cc1nc(N)sc1-c1ccnc(Nc2ccc(N3CCOCC3)cc2)n1 | 43.1% | 35.6% | 51.4% | 11.4% | 15.9% | 34.9% | 11.6% | 21.9% | 34.5% | 1.1% (active) | 33.2% | 59.1% | 47.8% | 29.5% | 18.3% | 28.5% | 25.3% | 25.6% | 71.9% | 36.8%
5 | CCOc1ccc(N=C(C)Nc2ccc(OCC)cc2)cc1 | 102% | 110% | 124% | 109% | 102% | 81.9% | 128% | 95.3% | 104% | 102% | 114% | 99.6% | 117% | 118% | 113% | 88.8% | 107% | 118% | 104% | 101%
6 | COC(=O)N[C@@H](C)CNc1nccc(-c2cn(C(C)C)nc2-c2cc(Cl)cc(NS(C)(=O)=O)c2F)n1 | 59.2% | 94.9% | 78.7% | 72.7% | 91.2% | 49.7% | 44.2% | 53.4% | 48.6% | 4.94% (active) | 79.6% | 69.4% | 1.63% (active) | 61% | 42.7% | 82.2% | 103% | 91.2% | -25.8% (active) | 3.81% (active)
7 | COc1cc2c(Oc3ccc(NC(=O)C4(C(=O)Nc5ccc(F)cc5)CC4)cc3F)ccnc2cc1OCCCN1CCOCC1 | 10.1% | 12.3% | -1.77% (active) | -13.5% (active) | -40.8% (active) | -58.2% (active) | -57% (active) | -77.1% (active) | -75.7% (active) | -71.3% (active) | 16.4% | -12.1% (active) | -71.6% (active) | -60.3% (active) | -94.5% (active) | 11.6% | -82.9% (active) | -90.5% (active) | -85.3% (active) | -65.9% (active)
8 | Cc1nc2ccc(-n3ncc(C(=O)c4cc5ccccc5[nH]4)c3N)cc2[nH]1 | 74% | 48.4% | 86.5% | 55.9% | 5.14% (active) | 74.8% | 36.5% | 36.9% | 55.2% | 38.7% | 60.7% | 17.4% | 64.5% | 53.9% | 15.5% | 50.5% | 53.5% | -2.11% (active) | 79.5% | 61.1%
9 | CCN1CCN(CCCN(C[C@H]2Cc3ccccc3CN2)[C@H]2CCCc3cccnc32)CC1 | 101% | 83.7% | 79.7% | 65.2% | 89.8% | 60.3% | 89.3% | 90.9% | 83.3% | 97.2% | 96.7% | 63.5% | 113% | 77.4% | 93.8% | 75.9% | 90.7% | 94.2% | 80.4% | 87.3%
10 | C=CCn1c(=O)c2cnc(Nc3ccc(N4CCN(C)CC4)cc3)nc2n1-c1cccc(C(C)(C)O)n1 | 2.22% (active) | 40% | 14.1% | 2.56% (active) | 12% | 49.2% | -45.8% (active) | 15.9% | 14% | -29.5% (active) | 17.2% | 1.55% (active) | 44.8% | 9.62% (active) | -27.1% (active) | 30.7% | 34.8% | -26.3% (active) | 46.1% | 9.79% (active)
11 | Cc1csc(-c2nnc(Nc3ccc(Oc4ncccc4-c4ccnc(N)n4)cc3)c3ccccc23)c1 | 54.6% | 72.5% | 30.5% | 14.6% | 25.3% | 85.5% | 30.8% | 26.6% | 67.9% | -4.72% (active) | 55.8% | 40% | 18.6% | 37.7% | 8.98% (active) | 58.3% | 60.2% | 41.1% | 20.8% | 15.4%
12 | CNC(=O)c1cc(Oc2ccc(NC(=O)Nc3ccc(Cl)c(C(F)(F)F)c3)c(F)c2)ccn1 | -25.8% (active) | -16.8% (active) | -13.4% (active) | -48.1% (active) | -35.4% (active) | -20.1% (active) | -69.3% (active) | -2.14% (active) | 3.58% (active) | -59% (active) | 14.9% | -3.75% (active) | -36.3% (active) | -57.2% (active) | -31.3% (active) | -30.6% (active) | -47.4% (active) | -71.7% (active) | -50.3% (active) | -28.1% (active)
13 | COc1ccc(-c2ccc3ncc4c(c3c2)n(-c2ccc(N3CCNCC3)c(C(F)(F)F)c2)c(=O)n4C)cn1 | -71.6% (active) | -66.4% (active) | -89.6% (active) | -72% (active) | -82.9% (active) | -83.2% (active) | -61.7% (active) | -83.2% (active) | -81.1% (active) | -73.9% (active) | -89.4% (active) | -48.2% (active) | -75.3% (active) | -77.4% (active) | -83.2% (active) | -76.3% (active) | -91.8% (active) | -84.7% (active) | -72.2% (active) | -83.2% (active)
14 | CCCS(=O)(=O)Nc1ccc(F)c(C(=O)c2c[nH]c3ncc(-c4ccc(Cl)cc4)cc23)c1F | 56% | 57.2% | 27.8% | 34.8% | 17.3% | 28% | 28.9% | 25.6% | 19% | -4.91% (active) | 49.3% | 21.9% | 11.2% | 34.4% | -11.6% (active) | 41.4% | 7.92% (active) | 23.7% | -6.6% (active) | 3.85% (active)
15 | Cc1ccccc1N1C(c2ccccc2)=NNC12C=CC(=O)C=C2Cl (stereo not given) | 98.1% | 115% | 95.4% | 98.3% | 115% | 114% | 95.2% | 75.5% | 106% | 99.3% | 110% | 96.4% | 98.6% | 111% | 132% | 99.1% | 108% | 93.4% | 81.1% | 105%
